Shown are actives, neighbours in structure and some others; about 0.52% of the full set was active somewhere.
Sa helicase inh – S. aureus DNA helicase inhibition; purified S. aureus helicase, fluorescence unwinding assay; AID 485395; 0.05% of 120,000 active; inhibition, % (test concentration not listed); in the data active = inhibition above about 25%, passing the limit was not always enough;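 note: 0% = mean of negative control wells and 100% = mean of positive control wells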
Sa growth inh – S. aureus growth inhibition; 0.53% of 170,000 active; AID 720641; S. aureus RN4220 growth, OD600, 20 h, 42 °C; hits give low values; relative growth, % (concentration not given with the values);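 active = relative growth at most 50% at the other temperature and 20+ points below 30 °C, or under 10% at both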
The depositor's hits bear a star; . = no result given; ! = not confirmed by another sample.

SMILES | Sa helicase inh | Sa growth inh
CC(=O)N1CCN(c2ccc(OCC3CO[C@](Cn4ccnc4)(c4ccc(Cl)cc4Cl)O3)cc2)CC1 (stereo not given in full) | . | 2.6*
c1ccc(Nc2nnc(-c3ccc(-c4nc5ccccc5s4)s3)o2)cc1 | -8.0 | 103.4
COc1ccc(C(CNC2CC3CC=CC32)N(C)C)cc1OC (stereo not given) | 1.0 | 95.8
COc1cccc(C(CC(=O)c2ccc(Cl)cc2)C(C#N)C#N)c1 (stereo not given) | 2.0 | 50.6
CCN(CC)C(=O)c1cc(-c2ccccc2O)on1 | 4.0 | 116.5
O=C(CC(c1ccccc1)c1ccccc1)NCc1nc(-c2ccccc2)no1 | 11.0 | 116.3
COc1cc(OC)c(C2=NOC(C(=O)Nc3cc(C)n(CC(=O)NCc4ccco4)n3)C2)cc1Cl (stereo not given) | 19.0 | 103.3
CS(=O)(=O)N1CCSC1c1ccccc1Cl (stereo not given) | 15.0 | .
Clc1ccc(-c2nc(NCc3ccco3)c3ccccc3n2)c(Cl)c1 | -36.0 | 52.1
Cc1c2oc3c(C)ccc(C(=O)OC(C)C4NC(=O)C(C(C)C)N(C)C(=O)CN(C)C(=O)C5CCCN5C(=O)C(C(C)C)NC4=O)c3nc-2c(C(=O)OC(C)C2NC(=O)C(C(C)C)N(C)C(=O)CN(C)C(=O)C3CCCN3C(=O)C(C(C)C)NC2=O)c(N)c1=O (stereo not given) | . | -0.6*
COc1ccc(NC(=O)C2CC2C)c(OC)c1 (stereo not given) | 4.0 | 85.2
C=CCC(C(=O)OC)N1CCOCC1 (stereo not given) | -6.0 | 104.2
CCOc1ccc(CCNC(=O)c2ccc(CS(=O)Cc3cccc(Cl)c3)o2)cc1 (stereo not given) | . | 23.6*
COc1ccc(C(=O)N2CCc3cc(OC)c(OC)cc3C2C)cc1 (stereo not given) | . | 104.8
CC1(C)C2CCC1(C(=O)O)C(=O)C2 (stereo not given) | -13.0 | 81.7
CCOC(=O)CSCc1cn2c(C)cc(C)nc2n1 | -1.0 | 95.8
CN(C)c1ccc(N=Cc2cccn2C)cc1 | -1.0 | 9.7*
Cc1nn(-c2ccccc2)c(N)c1Sc1c(F)c(F)c(F)c(F)c1F | -13.0 | 85.5
CCOC(=O)C(C#N)c1ccccn1 (stereo not given) | . | 107.3
O=C(CNC(=O)C12CC3CC(CC(C3)C1)C2)OCc1nnc(-c2ccccc2)o1 | 11.0 | 132.8
O=C(c1ccccc1)N1CCN(C(=O)C2CC3C=CC2C3)CC1 (stereo not given) | -8.0 | 98.3
O=C(Oc1cccc2cccnc12)C1CCCCC1 | 6.0 | 181.7
Cn1ccnc1SC(=O)N1c2ccccc2Sc2ccccc21 | 2.0 | 117.5
CCc1ccc(NC2=NS(=O)(=O)c3ccccc32)cc1 | 5.0 | 110.4
Cc1ccc(-c2cc(-c3ccccc3)no2)c(O)c1 | 8.0 | 98.1
SMILES | Sa helicase inh | Sa growth inh
O=C(COC(=O)C1COc2ccccc2O1)Nc1ccccc1 (stereo not given) | -10.0 | 75.8
Oc1ccc(Cl)cc1-c1csnn1 | 28.0 | 36.1
CCN(CC)c1ncc2c(=S)[nH]c(=S)[nH]c2n1 | . | 94.9
COCC(=O)Nc1ccccc1C(=O)N1CCN(c2ccccc2)CC1 | 7.0 | 105.4
Cc1ccc(-c2ccc(O)cc2)cc1 | -12.0 | 46.9*
CN(C)/C=C1\S/C(=N\S(=O)(=O)c2ccc(Cl)cc2)N(C2CCCCC2)C1=O | 1.0 | 96.1
NC(=O)c1ccc(-c2cccc(C(F)(F)F)c2)o1 | 8.0 | 95.1
CC(C)(O/N=C(\C(=O)N[C@@H]1C(=O)N2C(C(=O)[O-])=C(C[n+]3ccccc3)CSC12)c1csc(N)n1)C(=O)O (stereo not given in full) | . | 69.3
O=C(Oc1cccc2cccnc12)c1cc(C(F)(F)F)cc(C(F)(F)F)c1 | . | 1.3*
COc1ccc(C(c2cc3c(cc2O)OCO3)N2CCOCC2)cc1 (stereo not given) | 7.0 | 1.8*
Cc1nc2ccc(S(=O)(=O)NCC(=O)NC3CCC(C)CC3)cc2s1 (stereo not given) | . | 108.6
O=C(OCCNc1ncc(C(F)(F)F)cc1Cl)C1CCC1 | 13.0 | 98.8
Cc1ccc(C(=O)CC(c2ccccc2)C(C#N)C#N)cc1 (stereo not given) | -9.0 | 47.6*
Cn1c(N)c(C(=O)CN(Cc2ccccc2)Cc2ccccc2)c(=O)n(C)c1=O | 12.0 | 80.6
COc1cc2c(C#N)c(OC)nc(N)c2c(N)n1 | -2.0 | 91.7
O=C(Oc1cccc2cccnc12)c1cccc(F)c1 | 9.0 | 1.6*
CCOC(=O)C(C#N)c1c(F)c(F)c(Br)c(F)c1F (stereo not given) | -4.0 | -1.0*
O=C(CSc1ccc(S(=O)(=O)N2CCN(Cc3ccccc3)CC2)cn1)NC(=O)NC1CCCC1 | 4.0 | 99.7
Cc1ccc(-c2nnn(CC(=O)N(Cc3ccccc3)C(C(=O)NC3CCCC3)c3ccco3)n2)cc1 (stereo not given) | 3.0 | 113.8
O=C(Oc1cccc2cccnc12)c1ccccc1 | -6.0 | 1.7*!
CCCC(=O)C1=C(N2CCN(C3=C(C(=O)CCC)C(=O)CC(C)(C)C3)CC2)CC(C)(C)CC1=O | 13.0 | 102.0
O=C(CSc1nccn1-c1ccccc1)Nc1ccc(OC(F)(F)F)cc1 | 5.0 | .
Cc1nccc(-c2cccc(NN=C(C#N)C#N)c2)n1 | 20.0 | -0.4*
O=C(c1ccncc1)N1C(=O)c2cccc3cccc1c23 | 5.0 | 119.1
Cc1nccn1CC(=O)N1c2ccccc2Sc2ccccc21 | 6.0 | -0.3*
SMILES | Sa helicase inh | Sa growth inh
CC(=O)N1CCN(c2csc3ccccc3c2=O)CC1 | 7.0 | 87.9
CC(=O)N(CCCCN1C(=O)c2ccccc2C1=O)c1ccc(Cl)cc1 | 8.0 | 85.9
COc1ccc(-c2nnn(CC(=O)N(c3ccccc3)C(C(=O)NC3CCCC3)c3ccco3)n2)cc1 (stereo not given) | 17.0 | 47.5*
CCSC1=C(C#N)C(=O)NC(c2ccco2)S1 (stereo not given) | 4.0 | 112.3
CN(Cc1ccccc1)C1=CC2=CC(=C(C#N)C#N)CCC2CC1 (stereo not given) | -114.0 | 109.6
Nc1ccccc1C(=O)NC1CC1 | -20.0 | 109.8
CCCc1nc(-c2ccccn2)[nH]c(=O)c1Cc1c(F)cccc1Cl | 35.0 | 58.3
Oc1ccc(Cl)cc1Sc1cc(Cl)ccc1O | 12.0 | 3.6*
O=C(NC1CCSc2ccccc21)c1ccccc1 (stereo not given) | -4.0 | 91.2
N#CCC(c1ccccc1)c1ccc2c(c1)OCO2 (stereo not given) | 3.0 | 98.5
c1ccc(-c2ccc(C(c3ccccc3)n3ccnc3)cc2)cc1 (stereo not given) | . | 1.6*
CSc1nnc(COc2cccc(C)c2)n1C | 5.0 | 126.7
CCN(C(=O)CSc1nc(N)cc(=O)[nH]1)C1=CCCC1 | -8.0 | 80.0
C=C(C)CN(CC)C(=O)Cn1c(NCc2ccccc2)nc2ccccc21 | -6.0 | 80.4
c1ccc(-c2ccc3ccccc3n2)nc1 | -5.0 | 62.8
COc1ccc(C(=O)NCC(c2ccc3c(c2)OCO3)N2CCOCC2)cc1 (stereo not given) | . | 85.0
CSc1nnc(-c2ccc(C(C)(C)C)cc2)n1Cc1ccco1 | . | 85.5
CC(C)(C)c1csc(SCC(=O)Nc2nccs2)n1 | 0.0 | 87.9
NC(=S)/C(=C\c1ccccc1O)C(=O)O | 23.0 | 100.9
c1ccc(-c2cccc(-c3ccccn3)n2)nc1 | 12.0 | 2.4*
O=C(OCC1CCCO1)c1ccccc1Br (stereo not given) | -18.0 | 98.6
CNC(C)c1nc2ccccc2s1 (stereo not given) | 10.0 | 89.7

Bioassay records (PubChem)
